Measured values from PubChem BioAssay (NCI).
The panel holds about 79,000 compounds, 15% with a hit somewhere; the sample as a whole holds those more often. Unmarked numbers belong to inactive results. Calls of active or inactive are those of the source. No stated cut-off is given here; in the data, active means growth inhibition above about 70%; inactive means the rest.

Assay: NCI Yeast Anticancer Drug Screen. Data for the rad50 strain (AID 155);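 further: 0% = growth of vehicle-only cultures of the same strain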
Conditions: S. cerevisiae rad50 strain growth inhibition, hits give high values
Method: Growth inhibition of yeast strains with defined genetic alterations is measured as a screen for potential anti-cancer activity. Selected strains with alterations in DNA damage repair or cell cycle control were exposed to compounds and growth inhibition was measured relative to vehicle treated controls. The strain used in this assay is rad50

[1] = at 5.0 µM (retest, dose inferred, filed as 0.5)
[2] = at 50.0 µM (retest, dose inferred, filed as 5.0)

| SMILES | growth inhibition [1] [%] | growth inhibition [2] | growth inhibition (at 50.0 µM) |
| --- | --- | --- | --- |
| COC(=O)c1ccc(C)cc1C1CN=NC12Cc1cccc(C)c1C2=O (configuration not stated) | 1 | 9% | 26.8% |
| CCCNC(=O)N(CC(C)(C)C)S(=O)(=O)c1ccc(Cl)cc1 | -4 | -10% | 71.1% (active) |
| CC(=O)OC(CCl)C(C)[N+](=O)[O-] (configuration not stated) | 7 | 91% (active) | 90.8% (active) |
| OC(COc1ccc(Cl)cc1)CN1CCN(c2cccc(Cl)c2)CC1 (configuration not stated) | 20 | 99% (active) | 95.8% (active) |
| COc1cccc2c1N[S@](=O)S2 | -12 | 95% (active) | 86.9% (active) |
| CCCCCCC(/C=C/c1ccccc1)=N\O | 0 | 96% (active) | 98.8% (active) |
| O=Cc1c(I)cc(I)c(O)c1I | 45 | 88% (active) | 98.6% (active) |
| CC(C)(C)CCCC(C(=O)O)c1ccccc1 (configuration not stated) | 0 | 50% | 82.6% (active) |
| O=C(Nn1c(-c2ccccc2)nc2ccccc2c1=O)c1ccccc1O | -4 | 49% | 73.4% (active) |
| COC(=O)c1c(C)cccc1C(=O)c1c(C)cc(C)cc1C | -6 | 63% | 73.1% (active) |
| CC(=O)Nc1ccc(Nc2ccc(C(=C3C=CC(=[N+](C)CCC#N)C=C3)c3ccc(N(C)CCC#N)cc3)cc2)cc1 | 11 | 64% | 8.4% |
| CCc1cc2nc3c(=O)[nH]c(=O)nc-3n(CCN(CCO)CCO)c2cc1CC | 5 | 3% | 41% |
| O=C(Nc1ccc(Cl)cc1Cl)C1C(=O)OC2(CCCCC2)OC1=O | 24 | 96% (active) | 84.5% (active) |
| CCCCOC(=O)c1n[nH]c(C)c1N=NN(C)C | 43 | 99% (active) | 99% (active) |
